In all, about 1,400 compounds went through this assay and about 100 (7.1%) were called active. A selection follows. Entries with a potency or affinity are not part of this list. Unmarked numbers belong to inactive results. No rule for the calls is given here.
Assay: Vero cell toxicity, dose response, cytotoxicity control, plate reader, cherry-pick samples (AID 687020);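 also: compounds incubated with cells for three days before luminescence read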
Details: Vero cells toxicity; series mostly up to 19.5 µM; activity change, negative = toxicity: at the top concentration

Compound	activity change, negative = toxicity
CCCNC(=O)C(Cc1ccc(I)cc1)NC(=O)c1ccc(C#N)cc1 (stereo not given)	-7.83%
O=C(CN1CCN(Cc2ccccc2)CC1)NNC(=O)c1ccccc1	5.73%
Cc1ccnc(NC(=O)C(Cc2ccccc2)NC(=O)c2ccccc2)c1 (stereo not given)	-0.022%
Cc1cn([C@H]2C[C@H](O)[C@@H](CNCc3ccc4ncccc4c3)O2)c(=O)[nH]c1=O	1.96%
CCOc1ccc(N(CC(=O)Nc2cccc(C)c2)S(C)(=O)=O)cc1	0.008%
CCN(CC)S(=O)(=O)c1ccc(NC(=O)COC(=O)CNC(=O)C2CCCCC2)cc1	-11.8%
CCCc1cc(=O)oc2c(C)c(OCC(=O)N3C[C@H]4C[C@@H](C3)c3cccc(=O)n3C4)ccc12	-1.16%
Cc1c(C)c2c(OCC(=O)N3CCC(O)CC3)cc3c(c2oc1=O)CCC(C)(C)O3	-2.19%
C[C@@H]1CN([C@H](C)CO)C(=O)c2cc(NC(=O)Nc3ccc(C(F)(F)F)cc3)ccc2O[C@@H]1CN(C)Cc1ccccc1	-1.61%
COc1ccccc1N1CCN(C(=O)c2cc(S(=O)(=O)N3CCCCC3)ccc2C)CC1	2.93%
CC(C)(C)OC(=O)C(Cc1ccc(OC(C)(C)C)cc1)NC(=O)CNC(=O)OCc1ccccc1 (stereo not given)	7.26%
O=C(Nc1ccn(CC(=O)N2CCN(c3ccccn3)CC2)c(=O)n1)OCc1ccccc1	0.414%
Cc1cccc(NC(=O)c2cccc(S(=O)(=O)N(C)C3CCCCC3)c2)n1	-9.89%
CCCC/C=C/c1cccc2nncn12	-16.7%
COc1cccc(-c2nc3nc(C)cc(C)n3c2NC2CCCC2)c1	-12.2%
CCC(=O)Nc1cc(C(=O)OCc2ccc(C(=O)Oc3ccccc3)cc2)ccc1C	-7.35%
O=C([C@@H]1[C@@H](CO)[C@@H]2Cn3c(cccc3=O)[C@H]1N2C(=O)CC1CC1)N1CCCCC1	-1.82%
CCCCNC(=O)c1onc(CS(=O)(=O)c2ccccn2)c1C(=O)NCCCC	3.17%
COc1ccc([C@H]2/C=C\CN(C(=O)c3ccc(C)cc3)[C@@H](C)C(=O)N2Cc2ccc(F)cc2)cc1	-21%
O=C(N[C@H](Cc1ccccc1)C(=O)NC1CCCCC1)[C@H]1O[C@@H](n2ccc(=O)[nH]c2=O)[C@H](O)[C@@H]1O	-7.41%
COC(=O)c1ccc2nc(-c3ccc(C#N)cc3)c(Cc3cccc(F)c3)n2c1	-7.15%
COC(=O)c1ccc2nc(C3CCCCC3)c(Cc3ccccc3OC)n2c1	4.3%
CCN1CCN(CCc2nc3cc(NC(=O)COc4ccc(Cl)cc4)ccc3n2C)CC1	7.94%
CCN1C(=NCCc2c[nH]c3ccccc23)N[C@@H](c2ccccc2)[C@H](C(=O)OC)[C@H]1C	2.11%

Compound	activity change, negative = toxicity
NCc1csc(NC(=O)Nc2cccc(Cl)c2)n1	-0.314%
COC(=O)[C@]12CCCCC=C1N(Cc1cccc3ccccc13)C(=O)[C@H](CC(=O)NCCC(C)C)C2	-3.09%
COC(=O)[C@]12CCCCC=C1N(Cc1cccc3ccccc13)C(=O)[C@H](CC(=O)N1CCOCC1)C2	-24.4%
COc1ccc(S(=O)(=O)Nc2ccc3c(c2)C(=O)N([C@@H](C)CO)C[C@H](C)[C@H](CN(C)C(=O)Nc2ccc(C(F)(F)F)cc2)OCCCC[C@H](C)O3)cc1	-3.77%
CC(NC(=O)CN1CCCC1)c1ccccc1 (stereo not given)	-14.4%
Cc1cc(C)c2[nH]c(C(=O)Nc3ccc4c(c3)OCO4)cc2c1	12.9%
Cc1cccc(OCCn2c(=O)n(C)c3ccccc32)c1	0.128%
Cc1c(C)c2cc(Cl)c(OCC(=O)NCCCN3CCCC3=O)cc2oc1=O	-17.8%
Cc1oc2cc3oc(=O)c(CCC(=O)NCCCn4ccnc4)c(C)c3cc2c1C	-2.65%
COc1ccc(CN(CCC(c2ccccc2)C2CCOC(C)(C)C2)C(C)=O)cc1 (stereo not given)	-28.6%
Cc1ccc(C2(C)NC(=O)N(CC(=O)Nc3ccccc3C(=O)NC3CCCC3)C2=O)cc1 (stereo not given)	16.5%
Cc1cccc(C(=O)NC2CCN(CC(=O)Nc3cccc(Cl)c3)CC2)c1	-13.7%
O=S1(=O)CCOCCCN1Cc1ccccc1Br	-11.1%
CN1C(=O)c2cc(NC(=O)Cc3cccs3)ccc2OC[C@@H]2O[C@H](CC(=O)NCC3CCCCC3)CC[C@H]21	-0.804%
CC(=O)N1CC2(C1)[C@H](c1ccc(-c3ccc(C#N)cc3)cc1)[C@@H](CO)N2C(=O)C1CC1	-8.45% [at 21 µM]
CCCCN1C(Nc2ccccc2)=NC[C@@H]1Cc1ccccc1	-27.3%
O=C(Nc1ccccc1)c1ccccc1CSc1ccccc1	-1.49%
O=S(=O)(c1cccc(C(F)(F)F)c1)N1CCN(CC(O)COCc2ccccc2)CC1 (stereo not given)	-21.4%
O=C(Cc1cccc(C(F)(F)F)c1)Nc1ccc(S(=O)(=O)N2CCCC2)cc1	-7.86%
CC1(C#N)c2ccccc2C(Br)=CN1C(=O)c1ccccc1 (stereo not given)	-10.1%
COc1ccc(NC(=O)C2CCC(CNS(=O)(=O)c3cccs3)CC2)cc1OC (stereo not given)	9.24%
O=C1Nc2ccccc2SC1c1ccccc1 (stereo not given)	-3.58%
COc1ccc(-c2nc3ccc(C)cn3c2Cc2cccc(F)c2)cc1OC	-12.7%
CC(=O)Nc1cccc(/C(C)=N/NC(=O)c2cccc(S(=O)(=O)N3CCCC3)c2)c1	-0.142%

Compound	activity change, negative = toxicity
CC(=O)Nc1cccc(C(=O)OCC(=O)Nc2ccc(Cl)cn2)c1	-16.6%
O=C(C1CCOCC1)N1[C@H](CO)[C@@H](c2ccccc2)C12CN(Cc1cccnc1)C2	-1.45% [at 21 µM]
COC(=O)Cc1ccc(OC2(C)CCN(Cc3csc4ccccc34)C2)cc1 (stereo not given)	-3.5%
COc1ccc(Cc2nnc(NC(=O)c3ccccc3Cl)s2)cc1OC	7.56%
COC(=O)CCc1cccc(CCC(=O)OC)c1	13%
C[C@@H](NC(=O)C[C@@H]1CC[C@H]2[C@@H](COC[C@H](O)CN2C(=O)Nc2ccccc2)O1)c1ccccc1	-8.89%
Cc1ccc(S(=O)(=O)NC(=O)C2(C)CCN2C(=O)c2ccc(C(F)(F)F)nc2C)cc1 (stereo not given)	1.35%
O=S(=O)(c1cnc(Cl)c(Cl)c1)N1CCc2ccccc21	-3.26%
Cc1ccc(-c2csc(NC(=O)c3ccc(S(=O)(=O)N4CCc5ccccc54)cc3)n2)cc1	-32.4%
COc1ccc(CC(=O)OCC(=O)NCCNC(=O)COC(=O)Cc2ccc(OC)cc2)cc1	-7.45%
COCCNC(=O)C[C@@H]1C[C@H]2c3cc(NC(=O)Nc4ccc(OC)cc4)ccc3O[C@H]2[C@@H](CO)O1	12.2%
C[C@H](CCC(=O)O)[C@H]1CC[C@H]2[C@@H]3CC[C@@H]4C[C@H](O)CC[C@]4(C)[C@H]3C[C@H](O)[C@]12C	-10.8%
Cc1oc2c(C)c3oc(=O)c(CCC(=O)NCCN4CCOCC4)c(C)c3cc2c1C	5.6%
CC(Oc1ccc(Cl)cc1Cl)C(=O)NCCCN1CCOCC1 (stereo not given)	-2.88%
O=C(NC1CCCCC1)N[C@H]1C=C[C@@H](CC(=O)N2CCOCC2)O[C@@H]1CO	-5.32%
CN(CC(=O)Nc1ccccc1C(=O)NC1CC1)Cc1ccccc1F	-2.83%
CCCCCC(=O)NC1CCCCN(C)C1=O (stereo not given)	2.66%
CC(=O)NCCNc1nc(NCc2cccs2)nc2ccsc12	-8.23%
COc1ccc(N2CCN(Cc3nc4c(c(=O)[nH]c(=O)n4C)n3Cc3cccc(Cl)c3)CC2)cc1	-14.8%
NC(c1csc(NC(=O)Nc2cccc(Cl)c2)n1)C1CCCCC1 (stereo not given)	-6.54%
Cc1ccc(Cn2cc(CN3CC(N(C)C)CS3(=O)=O)nn2)cc1 (stereo not given)	-29.8%
CC(C)(C)OC(=O)NC(CC(=O)OCc1ccccc1)C(=O)O (stereo not given)	4.95%
O=S(=O)(c1ccc(=S)[nH]c1)N1CCN(Cc2ccccc2)CC1	-9.4%
O=C(O)C(Cc1ccc(Cl)cc1)NS(=O)(=O)c1ccc(Cl)cc1 (stereo not given)	-12.4%

Compound	activity change, negative = toxicity
O=C(O)C1C2C=CC(C2)C1C(=O)NCc1ccccc1 (stereo not given)	-11.6%
O=C(Nc1cc(F)cc(F)c1)c1sc(Cl)nc1-c1ccccc1	-19.5%
CCS(=O)(=O)N1CCC2(CC1)OCCN2S(=O)(=O)c1ccccc1	-6.28%
NC(=O)C1CCN(C(=O)C2(NC(=O)Nc3cccc(F)c3)CCCCC2)CC1	9.22%
CCCCN1C[C@H](Cc2ccccc2)[C@@H](CC(=O)NCc2ccc(OC)cc2)C1=O	-17.5%
COc1ccc(CNC(=O)C[C@H]2C(=O)N(Cc3ccccc3)C[C@@H]2Cc2ccccc2)cc1	-16.9%
CCCCn1nc(C(=O)Nc2ccc3c(c2)OCO3)c2ccccc2c1=O	-14.3%
CO[C@@H]1CN(C)C(=O)c2ccc(NS(=O)(=O)c3cccc(F)c3)cc2OC[C@@H](C)N(C(=O)Cc2cccnc2)C[C@H]1C	-6.46% [at 18 µM]
COc1ccc(-c2csc(C(C)(O)c3ccc(F)c(F)c3)n2)cc1OC (stereo not given)	4.66%
COc1cc(NC(=O)c2nccn2C)cc(C(=O)Nc2cccc(C(F)(F)F)c2)c1	-11.7%
COc1ccc(NC(=O)CN2CCc3ccccc3C2)cc1S(=O)(=O)N1CCOCC1	-4.47%
COc1ccc(CCC(=O)Nc2cc(S(=O)(=O)N3CCOCC3)ccc2OC(C)C)cc1	-8.21%
CCCNC(=O)N1CC2(C1)CN(Cc1cccc(F)c1)[C@@H](CO)c1[nH]c3cc(OC)ccc3c12	1.05%
C[C@@H](NC(=O)[C@@H]1[C@@H](CO)[C@@H]2Cn3c(cccc3=O)[C@@H]2N1CC1CCCC1)c1ccccc1	-15.9%
CC(Oc1ccc2ccc(=O)oc2c1)C(=O)NC(Cc1c[nH]c2ccc(O)cc12)C(=O)O (stereo not given)	-5.7%
O=C(N[C@@H]1CC[C@H](CCNC(=O)C2CCCCC2)O[C@@H]1CO)c1ccccn1	-2.22%
COc1ccc(CCN2CC(C(=O)NCCc3ncccc3C)CCC2=O)cc1 (stereo not given)	6.79%
CCCc1cc(CNC(=O)C2CCC(=O)N(CCc3cccc(F)c3)C2)on1 (stereo not given)	-26.1%
Nc1ccc2oc(-c3ccccc3Cl)cc(=O)c2c1O	-5.16%
COc1ccc(Cl)cc1-c1cc(C(=O)N[C@H](C)c2ccccc2)[nH]n1	-18.1%
Cc1ccc(OCCCCNC(C)c2ccccc2)c(C)c1 (stereo not given)	-5.1%
CC(C)c1ccccc1OCCCCN1CCCCC1	-30.4%
Cc1cc(O)c(C(C)C)cc1NC(=O)c1ccccc1Cl	-17.8%
